In the library only some 3.3% were active in any assay of this set; here they are far more common.
IMPase inh: IMPase inhibition in cells; P97697; CHO-M1 cells, IP1 accumulation, HTRF TR-FRET ratio; inhibition (IP1 accumulation), % at 46.1 µM; 120,000 tested, under 10 active; active = well fitted curve in the direction sought with a large enough effect in the signal ratio, not every such curve was filed as active; inconclusive = small, poorly fitted or top-dose-only effect, or a change in a side signal; inactive = no such curve, though single readings can be large or run the other way; the % refers to the signal ratio;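 also: cells stimulated with carbachol in lithium chloride buffer; plate controls were DMSO basal wells for no effect and reference inhibitor wells for full effect; higher means more IMPase inhibition seen as more IP1 and lower FRET ratio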
Target sequence (P97697 whole entry, looked up): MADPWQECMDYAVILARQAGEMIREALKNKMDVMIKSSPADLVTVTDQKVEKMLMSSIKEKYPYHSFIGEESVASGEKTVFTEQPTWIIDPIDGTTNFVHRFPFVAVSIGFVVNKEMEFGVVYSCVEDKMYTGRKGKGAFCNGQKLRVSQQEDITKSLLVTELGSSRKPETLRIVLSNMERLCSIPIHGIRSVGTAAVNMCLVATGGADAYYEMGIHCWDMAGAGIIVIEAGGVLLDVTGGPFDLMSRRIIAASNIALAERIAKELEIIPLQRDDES
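The IP-One HTRF competitive assay in carbachol-stimulated CHO-M1 cells quantifies cellular IP1. Compounds spanned up to 46 uM final, and activity is expressed as AC50 from concentration-response fits of the ratio and donor data.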
HttQ103 aggreg: reduces HttQ103-GFP aggregates in PC12 cells | PC12 HttQ103-GFP aggregates, Acumen cytometry, 40 h | Potency, µM (doses to about 46.1 µM), without a hit: at the top dose activity change, negative = inhibition, actives largely listed as inhibitors | actives 1.1% (n = 220,000) | AID 1688; also: potency is read from the fitted curve at half-maximal effect; % is scaled to controls: 0 for no effect and ±100 for the full control effect; nearly all actives have a fitted effect of over 60% in size
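Inducible Q103 Huntingtin exon 1–GFP PC12 line, 1500 cells/well in phenol red free DMEM with 5% equine and 5% calf serum. Tebufenozide 100 nM induced expression; compounds titrated; aggregates quantified by cytometry.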
NPSR antagonist: neuropeptide S receptor (human) antagonism, cAMP. actives 1% (n = 220,000). CHO-NPSR cells, cAMP TR-FRET, antagonist mode. Q6W5P4. Potency, µM (titrated, usually from 38.3 µM), inactives show top-dose activity change, negative = inhibition, usual class: inhibitors. AID 1461; also: potency is read from the fitted curve at half-maximal effect; % is scaled to controls: 0 for no effect and ±100 for the full control effect; nearly all actives have a fitted effect of over 50% in size
Target sequence (Q6W5P4 whole entry, looked up): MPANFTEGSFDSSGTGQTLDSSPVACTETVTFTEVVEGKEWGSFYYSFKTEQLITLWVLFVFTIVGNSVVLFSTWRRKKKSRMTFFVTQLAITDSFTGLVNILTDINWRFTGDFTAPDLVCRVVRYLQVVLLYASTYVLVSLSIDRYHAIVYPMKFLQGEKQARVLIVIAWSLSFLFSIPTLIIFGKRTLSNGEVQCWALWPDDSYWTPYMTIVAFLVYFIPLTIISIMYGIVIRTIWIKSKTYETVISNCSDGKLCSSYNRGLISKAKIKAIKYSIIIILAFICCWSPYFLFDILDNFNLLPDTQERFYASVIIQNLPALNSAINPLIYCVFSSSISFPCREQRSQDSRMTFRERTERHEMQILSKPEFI
PNC inhibitor: perinucleolar compartment assembly inhibition | PC3M PTB-GFP, PNC prevalence imaging, 16 h; stronger effect = lower value | activity change (PNC), negative = inhibition, % at 10 µM | actives 3.1% (n = 140,000);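 active = readout at or below -70, meaning at least 70% loss of cells showing the perinucleolar compartment, a nuclear body marking cancer cells; inconclusive = readout between -30 and a set limit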;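 also: plate controls were DMSO wells for no effect and camptothecin positive control wells for full effect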
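Compounds are pinned in duplicate onto adhered PC3M cells stably expressing GFP-tagged PTB and incubated 16 h at 37 C. Cells are then fixed, nuclei stained with Hoechst, and PNC-positive cells counted.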
ALOX12 inhib: blocks human 12-lipoxygenase activity; P18054; purified 12-hLO, xylenol orange hydroperoxide absorbance; Potency, µM (titrated, usually from 57.1 µM), without a hit: at the top dose activity change, negative = inhibition, usual class: inhibitors; actives 0.12% (n = 150,000); AID 1452; also: potency is read from the fitted curve at half-maximal effect; % is scaled to controls: 0 for no effect and ±100 for the full control effect; nearly all actives have a fitted effect of over 55% in size
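Lipoxygenase turnover measured by absorbance at 573 and 405 nm after Fe-XO development. Human 12hLO 150 nM, arachidonate 40 uM, pH 7.0 Hepes buffer with detergent; 15 min compound preincubation, 30 min reaction.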
HTT cytoprotect: protects HTT-Q103 PC12 cells, measured by ATP; actives 0.14% (n = 230,000); PC12 HTT-Q103 induced, cytoprotection, ATP luminescence, 40 h; Potency, µM (top dose mostly 56.4 µM), for inactives: cytoprotection (ATP increase), hits mostly activators; also: potency is read from the fitted curve at half-maximal effect; % of control where 0% means no effect; nearly all actives have a fitted effect of over 45% in size
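Readout: ATPlite luminescence (ATP level). Model: stable PC12, inducible Htt exon1 Q103-GFP. Inducer: tebufenozide, 100 nM final. Compounds: dose series. No G418 in medium.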
Numbers without * were called inactive; [ ] = another dose, or the depositor's remark. Unless noted, calls follow the shape of the dose curve; as a rule, active = well fitted curve in the direction sought with a large enough effect; inconclusive = small, poorly fitted or top-dose-only effect, or another doubt; inactive = no such curve, though single readings can be large; an effect the other way counts as inactive or inconclusive.

COCCNC(=O)CN(C(=O)CCC(=O)Nc1ccccn1)c1ccccc1F was read as HttQ103 aggreg 0.0045µM*, NPSR antagonist 10% and HTT cytoprotect -17%.
Screening CN[C@H]1CCc2cc(OC)c(OC)c(OC)c2-c2ccc(N[C@@H]3CCCCNC3=O)c(=O)cc21 returned HTT cytoprotect -266%.
Screening O=C(Nc1ccc(Cl)c([N+](=O)[O-])c1)c1ccc(NCCCN2CCOCC2)c([N+](=O)[O-])c1 returned IMPase inh 15, HttQ103 aggreg 1%, NPSR antagonist -4%[46.1 µM], PNC inhibitor inconclusive, ALOX12 inhib 1% and HTT cytoprotect 18%[10 µM].
c1ccc(-c2cnn3nnnc3n2)cc1 was read as IMPase inh 0, HttQ103 aggreg -3%, NPSR antagonist -3%[46.1 µM], PNC inhibitor -11, ALOX12 inhib -2% and HTT cytoprotect -8%.
Screening Cn1c(Cc2cccs2)nnc1SC/C=C/c1ccccc1 returned IMPase inh 7, HttQ103 aggreg -2%, NPSR antagonist -11%[46.1 µM], PNC inhibitor -100*, ALOX12 inhib 33% and HTT cytoprotect 0%[10 µM].
Screening COc1ccc(CCNC(=O)CN(C)S(=O)(=O)c2cccs2)cc1OC returned IMPase inh 4, HttQ103 aggreg 6%, NPSR antagonist -3%[46.1 µM], PNC inhibitor 23, ALOX12 inhib 0% and HTT cytoprotect -8%.
`CN1CCN/C1=C(/C(Cl)=C(Cl)Cl)[N+](=O)[O-]` gave HttQ103 aggreg 16µM*, NPSR antagonist 40% and HTT cytoprotect -27%.
CCOC(=O)c1c(CSc2ccccc2)n(C)c2ccc(O)c(CN3CCOCC3)c12 was read as HttQ103 aggreg 4%, NPSR antagonist 7.9µM* and HTT cytoprotect -28%.
Screening CCS(=O)(=O)N1CCN(c2ccc(Cl)cc2[N+](=O)[O-])CC1 returned IMPase inh -1, HttQ103 aggreg 5%, NPSR antagonist -12%, PNC inhibitor -83*, ALOX12 inhib -5% and HTT cytoprotect 14%[10 µM].
C[C@H](Br)C(=O)Nc1ccc(C(=O)O)c(O)c1 was read as ALOX12 inhib -6%[11.4 µM] and HTT cytoprotect -11%[10 µM].
Screening Fc1ccccc1-c1csc(=Nc2cccnc2)n1CCCn1ccnc1 returned IMPase inh 5, HttQ103 aggreg 35µM*, NPSR antagonist 16%, PNC inhibitor -26, ALOX12 inhib 1% and HTT cytoprotect 3%[10 µM].
`COc1ccccc1NC(=O)c1csc(-n2nc(C)cc2C(F)(F)F)n1` gave IMPase inh 3, HttQ103 aggreg 14%, NPSR antagonist -1%[46.1 µM], PNC inhibitor -9, ALOX12 inhib -7% and HTT cytoprotect -23%.
`Cc1ccc(C2=NN(C(=O)C3CCCO3)C(c3ccco3)C2)cc1` (stereo not drawn) gave HttQ103 aggreg -2%[9.22 µM], NPSR antagonist 1% and HTT cytoprotect 2%[10 µM].
C=CC1=C2C=C(C3CC3)N(CCCCO)C=C2C(=O)C(C)(OC(=O)c2ccco2)C1=O (stereo not drawn) was read as ALOX12 inhib -1%[11.4 µM] and HTT cytoprotect -20%[10 µM].
For N#C/C(=C\c1ccc(O)c(O)c1)C(=O)c1ccc(O)c(O)c1 the results were IMPase inh inconclusive, NPSR antagonist -9%[46.1 µM], ALOX12 inhib inconclusive and HTT cytoprotect -3%[1.9 µM].
`CC(c1ccc(C(C)(C)C)cc1)S(=O)CC(O)CO` (stereo not drawn) gave HttQ103 aggreg 3%, NPSR antagonist 6%, PNC inhibitor -112* and ALOX12 inhib -2%.
N#C/C(=C/c1cccc([N+](=O)[O-])c1)C(=O)Nc1ccccc1O was read as HttQ103 aggreg 3%[9.22 µM], NPSR antagonist -6% and HTT cytoprotect -1%[10 µM].
N=c1ccn(Cc2c(Cl)cccc2Cl)cc1 was read as HttQ103 aggreg -16%[9.22 µM], NPSR antagonist 8% and HTT cytoprotect 10%[10 µM].
`CCn1c(=O)c(C(=O)Nc2ccsc2C(=O)OC)c(O)c2ccccc21` gave IMPase inh -17, HttQ103 aggreg 7.1µM*, NPSR antagonist inconclusive, PNC inhibitor -21, ALOX12 inhib -1% and HTT cytoprotect inconclusive.
`COCC(=O)N1CCc2nc(-c3ccccc3)c3c(c2C1)CO[C@@H](C)C3` gave ALOX12 inhib 6%[11.4 µM] and HTT cytoprotect -14%[10 µM].
CC(C)Oc1ccccc1C1CC(=O)Nc2cc3c(cc21)OCO3 (stereo not drawn) was read as IMPase inh 2, HttQ103 aggreg 8%, NPSR antagonist inconclusive, PNC inhibitor -81*, ALOX12 inhib -21% and HTT cytoprotect -68%[10 µM].
COc1cc(NC(=S)NC2CC2)c(OC)cc1Cl was read as HttQ103 aggreg 20µM*, NPSR antagonist 0%, PNC inhibitor inconclusive, ALOX12 inhib 3% and HTT cytoprotect -5%[10 µM].
For CCCS(=O)(=O)N1CCN(c2cc3c(cc2[N+](=O)[O-])n(C)c(=O)n3C)CC1 the results were HttQ103 aggreg -21%, NPSR antagonist -11% and HTT cytoprotect -11%.
Cc1ccc(CNC(=O)CSc2n[nH]c(N)n2)cc1 was read as IMPase inh 4, HttQ103 aggreg 3%, NPSR antagonist 0%[46.1 µM], PNC inhibitor -93*, ALOX12 inhib -2% and HTT cytoprotect -8%[10 µM].
For O=C(CN1CCSCC1)N/N=C/c1ccc(F)c(F)c1 the results were IMPase inh 4, HttQ103 aggreg 1%, NPSR antagonist -20%[46.1 µM], PNC inhibitor -113*, ALOX12 inhib -1% and HTT cytoprotect 13%[10 µM].
NS(=O)(=O)c1ccc(NC(=O)CN2CCCCC2)cc1 was read as IMPase inh -1, HttQ103 aggreg -7%, NPSR antagonist 16%[46.1 µM], PNC inhibitor -83*, ALOX12 inhib -3% and HTT cytoprotect -1%[10 µM].
For O=C(C1=NN[C@@H]2C(=O)N(Cc3ccccc3)C(=O)[C@H]12)c1ccc([N+](=O)[O-])cc1 the results were HttQ103 aggreg -2%[9.22 µM], NPSR antagonist 24% and HTT cytoprotect 2%[10 µM].
For CCC(C)NC(=O)CSC1=Nc2ccccc2C2=NC(CC(=O)NCc3ccccc3)C(=O)N12 (stereo not drawn) the results were IMPase inh inconclusive, HttQ103 aggreg -15%, NPSR antagonist 6%[46.1 µM], PNC inhibitor -100*, ALOX12 inhib 2% and HTT cytoprotect -18%[10 µM].
CCCc1nc(S(=O)(=O)Cc2ccc(Cl)cc2Cl)n[nH]1 was read as IMPase inh 10, HttQ103 aggreg 6%, NPSR antagonist -5%[46.1 µM], PNC inhibitor -116*, ALOX12 inhib -3% and HTT cytoprotect -26%.

Screening results as filed in PubChem BioAssay.
